Data as given in PubChem BioAssay.

Assays:
[1] = system: Botulinum neurotoxin type F light chain protease (Clostridium botulinum); test: Clostridium botulinum type F light chain protease inhibitors, microsphere substrate cleavage, validation (AID 588459); conditions: multiplex microsphere protease substrate cleavage assay, flow cytometry; at 10 µM; hits give high values
[2] = molecular target: Botulinum neurotoxin type A (Clostridium botulinum) (UniProt P0DPI0); test: BoNT/A light chain protease inhibitors, biochemical, multiplex microsphere flow cytometry, validation set (AID 588460); conditions: at 10 µM, hits give high values
[3] = molecular target: Lethal factor (Bacillus anthracis) (UniProt P15917); test: Bacillus anthracis lethal factor inhibition, microsphere flow cytometry protease assay, validation at 10 µM (AID 588461); conditions: multiplex microsphere protease cleavage assay, hits give high values

Measured: inhibition

Botulinum neurotoxin type A (Clostridium botulinum), sequence (P0DPI0 whole entry, looked up): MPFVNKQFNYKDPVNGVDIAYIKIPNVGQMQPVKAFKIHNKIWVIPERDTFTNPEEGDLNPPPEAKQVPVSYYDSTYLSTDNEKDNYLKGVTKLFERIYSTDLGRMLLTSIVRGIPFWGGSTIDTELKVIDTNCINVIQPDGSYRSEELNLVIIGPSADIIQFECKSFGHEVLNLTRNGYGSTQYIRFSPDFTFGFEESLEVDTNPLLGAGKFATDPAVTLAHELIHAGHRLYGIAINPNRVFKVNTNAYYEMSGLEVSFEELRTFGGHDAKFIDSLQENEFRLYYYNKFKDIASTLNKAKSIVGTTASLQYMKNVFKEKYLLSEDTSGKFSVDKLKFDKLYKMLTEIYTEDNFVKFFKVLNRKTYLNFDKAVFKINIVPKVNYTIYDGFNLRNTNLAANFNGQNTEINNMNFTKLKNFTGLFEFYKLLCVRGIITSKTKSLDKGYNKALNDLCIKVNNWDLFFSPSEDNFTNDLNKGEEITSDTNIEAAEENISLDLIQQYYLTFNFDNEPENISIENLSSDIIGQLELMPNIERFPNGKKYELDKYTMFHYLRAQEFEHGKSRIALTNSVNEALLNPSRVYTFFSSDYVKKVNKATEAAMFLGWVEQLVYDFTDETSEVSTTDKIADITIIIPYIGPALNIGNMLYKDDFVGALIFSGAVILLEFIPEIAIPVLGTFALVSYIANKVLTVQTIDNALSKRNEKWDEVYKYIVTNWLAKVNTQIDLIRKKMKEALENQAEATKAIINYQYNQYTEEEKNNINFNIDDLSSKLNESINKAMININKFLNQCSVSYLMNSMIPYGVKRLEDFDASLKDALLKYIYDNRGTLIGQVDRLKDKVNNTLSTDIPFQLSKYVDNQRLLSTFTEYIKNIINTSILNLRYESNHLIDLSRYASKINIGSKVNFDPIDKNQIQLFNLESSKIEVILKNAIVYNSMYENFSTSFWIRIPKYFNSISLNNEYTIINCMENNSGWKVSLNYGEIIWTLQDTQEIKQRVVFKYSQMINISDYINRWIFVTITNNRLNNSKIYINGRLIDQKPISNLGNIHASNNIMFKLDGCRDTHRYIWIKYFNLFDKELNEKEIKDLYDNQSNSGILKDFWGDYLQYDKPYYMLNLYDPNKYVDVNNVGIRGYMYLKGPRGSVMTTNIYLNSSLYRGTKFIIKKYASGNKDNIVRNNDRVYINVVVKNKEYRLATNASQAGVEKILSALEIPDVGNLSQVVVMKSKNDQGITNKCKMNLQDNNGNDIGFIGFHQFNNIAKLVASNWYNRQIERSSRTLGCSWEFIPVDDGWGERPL
Lethal factor (Bacillus anthracis), sequence (P15917 whole entry, looked up): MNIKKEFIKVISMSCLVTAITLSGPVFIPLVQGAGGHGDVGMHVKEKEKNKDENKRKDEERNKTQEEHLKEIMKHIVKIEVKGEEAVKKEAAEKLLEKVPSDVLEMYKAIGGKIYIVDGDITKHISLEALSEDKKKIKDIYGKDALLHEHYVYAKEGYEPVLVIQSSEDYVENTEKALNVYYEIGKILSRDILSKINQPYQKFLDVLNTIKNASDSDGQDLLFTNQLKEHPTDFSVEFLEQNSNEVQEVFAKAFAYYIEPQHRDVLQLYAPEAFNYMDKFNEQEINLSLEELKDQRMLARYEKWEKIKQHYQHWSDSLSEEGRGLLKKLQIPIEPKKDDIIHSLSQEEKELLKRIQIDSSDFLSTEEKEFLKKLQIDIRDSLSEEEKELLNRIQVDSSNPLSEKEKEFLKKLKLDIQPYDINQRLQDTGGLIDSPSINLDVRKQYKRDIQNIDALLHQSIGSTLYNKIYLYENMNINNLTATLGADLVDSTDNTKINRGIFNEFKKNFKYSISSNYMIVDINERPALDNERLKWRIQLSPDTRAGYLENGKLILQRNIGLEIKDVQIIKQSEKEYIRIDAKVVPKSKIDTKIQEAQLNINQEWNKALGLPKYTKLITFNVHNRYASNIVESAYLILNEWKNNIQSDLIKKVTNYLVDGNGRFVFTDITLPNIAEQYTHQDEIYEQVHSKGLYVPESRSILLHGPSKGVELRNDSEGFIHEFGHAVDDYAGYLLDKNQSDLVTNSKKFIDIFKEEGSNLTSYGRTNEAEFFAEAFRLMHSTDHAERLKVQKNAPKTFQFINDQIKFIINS

CC(C)N(C(=O)Cc1ccccc1[N+](=O)[O-])C(C)C
inactive: [1] -0.6% | [2] -2% | [3] -1.5%

COc1ccc2cc[nH]c2c1
inactive: [1] -1.5% | [2] -0.4% | [3] 2.8%

C=CCC1(Cl)C(=O)C(Cl)=C(N2CCOCC2)C1(OC)OC (stereo unspecified)
inactive: [1] -1.2% | [2] -1.2% | [3] 0%

COc1ccc(/C=C/C(=O)c2cc3cccc(OC)c3oc2=O)cc1
inactive: [1] 2.3% | [2] 2.8% | [3] 8.8%

COc1ccc(OCc2cccc(C(=O)NN)c2)cc1
inactive: [1] 0.1% | [2] 1.2% | [3] -6.1%

Nc1nc(SCc2ccc([N+](=O)[O-])cc2)c2ncn(C3OC(CO)C(O)C3O)c2n1 (stereo unspecified)
inactive: [1] 0.3% | [2] 1% | [3] 5%

O=C(CCc1c[nH]c2ccccc12)NCc1ccco1
inactive: [1] 2.9% | [2] 0.2% | [3] 5.8%

CC1(CC(=O)Nc2ccccc2)NC(=S)N(c2ccccc2)N1 (stereo unspecified)
inactive: [1] 3% | [2] 0% | [3] 5.1%

CCCn1c(=O)c2[nH]c(C3CCCC3)nc2n(CCC)c1=O
inactive: [1] 4.7% | [2] 0.8% | [3] -1.9%

CC(=O)Nc1c(I)c(NC(C)=O)c(I)c(C(=O)O)c1I
inactive: [1] -0.5% | [2] -1.9% | [3] 0.5%

CCCCOC(=O)c1ccc(N)cc1
inactive: [1] 3.6% | [2] -1.1% | [3] 2.2%

CC(=O)NC(NC(=S)N1CCCCCC1)C(Cl)(Cl)Cl (stereo unspecified)
inactive: [1] -2.7% | [2] -2.4% | [3] 5.4%
